Measurements from PubChem BioAssay.
Activity calls are given as the source filed them.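 The calls were made as follows: active = thallium flux through the channel raised or lowered by more than 3 SD from vehicle-only wells, actives on both sides; inactive = the rest.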

test system: R275C/Slo1WT/beta2; assay: modulators of BK channel variants, profiling panel, selectivity assay, cell-based, U2OS BacMam, thallium flux, beta subunits (AID 1259406); details: at 30 µM;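 also: initial slope of Thallos dye fluorescence rise after thallium is added; log ratio against the mean of 0.3% DMSO vehicle wells on the same plate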

Log fold change Tl+ flux, inactive:
CCOC(=O)c1nn(-c2ccc(C(C)(C)C)cc2)c(=O)c(C#N)c1C -0.0278
O=C(NC(=O)N1CCCCC1)c1cc(Br)cc(Br)c1 -0.0054
NC(=O)CN1C(=O)C(=Cc2ccco2)N=C1c1ccccc1 -0.0206
COc1cc(C(F)(F)F)nc2ccc(C#CCOC(=O)Nc3cccc(Cl)c3)cc12 0.0405
Cc1ccc(S(=O)(=O)c2ncsc2SCc2ccc(Cl)cc2Cl)cc1 -0.00155
NC(=O)c1nnn(-c2ccc([N+](=O)[O-])cc2)c1-c1ccccc1 -0.00577
CN1c2ccsc2C(=O)C(=NNc2cccc(C(F)(F)F)c2)S1(=O)=O -0.0248
O=C(OCCSc1sccc1[N+](=O)[O-])c1ccc(Cl)cc1 0.0278
CCOC(=O)c1ccc(OCC#Cc2ccc(C(F)(F)F)cn2)cc1 -0.0412
CCSc1n[nH]c(=S)s1 0.00702
CCC(=NOc1ccc(C(F)(F)F)cn1)c1ccc(-c2ccccc2F)cc1 -0.0112
Cc1cc(CNCC(O)C(F)(F)F)no1 (centres undefined) 0.0726
COc1cccc(N2CC(=O)N(NC(=O)NC3CCCCC3)CC2=O)c1 -0.0113
Cc1nn(-c2ccccc2)nc1C(=O)NNC(=O)CSCc1cccc2ccccc12 0.0123
Cc1ccc(S(N)(=O)=O)c(I)c1 -0.0513
O=C(Nc1ccc(OC(F)(F)F)cc1)OC1CN(C(c2ccccc2)c2ccccc2)C1 -0.0244
COCCCNC1=C(C#N)C(=O)NC(c2cccs2)S1 (centres undefined) -0.0245
Cn1cnc([N+](=O)[O-])c1Sc1cccs1 0.0293
Cc1ncc(CSc2nc(C(C)(C)C)cs2)c(CO)c1O -0.00882
Cc1cc2c(NC(=O)c3ccccc3C(=O)O)cccc2nn1 -0.00217
CSc1cc(C(C)(C)C)[nH]n1 0.0223
NC(C=Cc1cc(C(F)(F)F)cc(C(F)(F)F)c1)=NOC(=O)c1c(F)cccc1F 0.0436
O=C(O)c1cccc(CSc2cccs2)c1 0.0372
O=C(CC(=O)NNC(=O)c1ccc(F)cc1)NNC(=O)c1ccc(F)cc1 -0.086
CN1c2ccccc2C(C)(C)C12C=Cc1cc(Br)cc([N+](=O)[O-])c1O2 (centres undefined) -0.0665
O=C(O)C(Cc1ccccc1[N+](=O)[O-])=NNc1ccccc1 0.00699
Cc1cccc(N=Cc2cc(Cl)cc(Cl)c2O)c1C -0.00626
Cc1c(O)nc2ccccn2c1=O 0.0209
Cc1cc(NS(=O)(=O)c2ccc(NC(=O)c3nccnc3C(=O)O)cc2)no1 -0.0416
Fc1cccc(Cl)c1CSc1nccn1-c1cccnc1 0.0418
Cc1cc(-c2nn(C)c(=O)c3ccccc23)cc(C)c1O -0.0205
CC(C)(C)OC(=O)N1CCC(c2nc(-c3ccc(Cl)s3)cs2)CC1 0.0374
N#CC(CCC(=O)O)(CCC(=O)O)S(=O)(=O)c1ccccc1 0.0459
CC(C)(C)NC(=O)NCCO -0.03
CC(C)(C)c1cc2nc(C(F)(F)F)cc(NN=Cc3ccccc3)n2n1 -0.0137
O=C1NC2CC2N1C(=O)OCc1ccccc1 (centres undefined) -0.0313
Clc1ccc(Sc2cn[nH]c2-c2ccc3c(c2)OCCO3)cc1 -0.0512

Log fold change Tl+ flux, active:
O=S(=O)(Nc1ccccc1SCc1ccc2nonc2c1)c1cccs1 -0.239
CC(C)n1c(SCC(=O)c2ccccc2)nc2cc(Cl)ccc21 -0.173
